Data: PubChem BioAssay (NCATS)
Records with an inconclusive call do not appear. Activity calls are given as the source filed them. Calls follow the shape of the dose curve; as a rule, active = well fitted cell-killing curve with a large enough effect; inconclusive = small, poorly fitted or top-dose-only effect; inactive = flat fitted curve, though single readings scatter.

Assay: qHTS assay to identify small molecule inhibitors of chordoma cells - UCH-2 (AID 1259356)
Conditions: UCH-2 chordoma viability, CellTiter-Glo ATP luminescence, 48 h; series mostly up to 46.1 µM; activity change, negative = inhibition: at the top concentration
% is scaled to controls: 0 for no effect and ±100 for the full control effect.

Structure (SMILES) | activity change, negative = inhibition
Nc1ccn([C@H]2CS[C@@H](CO)O2)c(=O)n1 | 8.61% (inactive)
CCCCC(=O)N(Cc1ccc(-c2ccccc2-c2nn[nH]n2)cc1)[C@@H](C(=O)O)C(C)C | 11.3% (inactive)
CCC1OC(=O)C[C@@H](O)[C@H](C)[C@@H](O[C@@H]2O[C@H](C)C[C@H](N(C)C)[C@H]2O)[C@@H](CC=O)C[C@@H](C)C(=O)/C=C/[C@]2(C)OC2C1C (stereo not given in full) | -29.2% (inactive)
CC1(C)S[C@@H]2[C@H](NC(=O)C(C(=O)O)c3ccsc3)C(=O)N2[C@H]1C(=O)O (stereo not given in full) | 0.445% (inactive)
Cc1cc(C(=O)NNCc2ccccc2)no1 | 3.83% [at 20.6 µM] (inactive)
